Screening results: PubChem, National Center for Advancing Translational Sciences (NCATS)
Vaccinia mCherry: qHTS for Stage-Specific Inhibitors of Vaccinia Orthopoxvirus: mCherry Reporter Primary qHTS. Vaccinia virus mCherry reporter infection, fluorescence. 310,000 tested, 0.63% active. Potency, µM (titrated, usually from 36.5 µM), without a hit: top-dose activity change, negative = inhibition, hits mostly inhibitors; calls by dose curve; tested in A549 cells; note: % is set by controls: 0 for no effect and ±100 for the full control effect; nearly all actives have a fitted effect of over 35% in size
Pf growth 48h: Primary qHTS for delayed death inhibitors of the malarial parasite plastid, 48 hour incubation; 310,000 tested, 5.9% active; P. falciparum luciferase growth in erythrocytes, 48 h; Potency, µM (top dose mostly 28.7 µM), for inactives: top-dose activity change, negative = inhibition, actives largely listed as inhibitors; note: % is set by controls: 0 for no effect and ±100 for the full control effect
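Luminescence readout; reporter = integrated firefly luciferase in P. falciparum. RBC culture at 2% hematocrit, 0.1% parasitemia final, 37 C/5% CO2; decreased signal taken as growth inhibition.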
HCV inh: qHTS Assay for Inhibitors of Hepatitis C Virus (HCV). 340,000 tested, 3.4% active. Potency, µM (titrated, usually from 41.8 µM), for the others: at the highest dose activity change, negative = inhibition, hits mostly inhibitors. AID 651820, 2012. Huh7.5.1 HCVcc-Cre infection, luciferase reporter, 44 h; note: % is set by controls: 0 for no effect and ±100 for the full control effect
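Antiviral activity was scored by luciferase reporter output from cells infected with HCVcc-Cre (~0.5 moi) in presence of compound, 44 h infection period, cells seeded 1,000/well 4 h prior.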
NS1 function inh: qHTS Assay for Inhibitors of Influenza NS1 Protein Function; AID 2326, 2010; 270,000 tested, 0.4% active; Potency, µM (titrated, usually from 46.1 µM), inactives show at the top dose activity, positive = more growth; calls by dose curve; note: actives are rising curves; nearly all actives have a fitted effect of over 50% in size
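OD600 was taken as the measure of yeast growth restored by compound in an NS1-expressing S. cerevisiae strain. Cells had been washed out of glucose medium and diluted 1:100 into galactose -URA medium, pH 6.0.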
Pf growth 96h: Primary qHTS for delayed death inhibitors of the malarial parasite plastid, 96 hour incubation; 320,000 tested, 6.9% active; AID 504834, 2011; Potency, µM (highest dose often 28.7 µM), for the others: at the highest dose activity change, negative = inhibition, most hits filed as inhibitors; P. falciparum luciferase reporter growth, 96 h; note: % is set by controls: 0 for no effect and ±100 for the full control effect
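Two parasite generations (96 h, 37 C, 5% CO2) of compound exposure in infected erythrocytes (0.05% parasitemia, 2% hematocrit). Luciferase-reporter P. falciparum; decreased luminescence indicates inhibited growth, aimed at apicoplast-acting delayed death.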
VACV Venus inh: qHTS for Stage-Specific Inhibitors of Vaccinia Orthopoxvirus: Venus Reporter Primary qHTS; AID 720580, 2013; 330,000 tested, 0.46% active; Vaccinia virus Venus reporter expression, fluorescence; Potency, µM (doses to about 36.5 µM), for the others: at the highest dose activity change, negative = inhibition, actives largely listed as inhibitors; calls by dose curve; tested in A549 cells; note: % is set by controls: 0 for no effect and ±100 for the full control effect; nearly all actives have a fitted effect of over 30% in size
Starred values were filed as active, the others as inactive; i = inactive; ? = inconclusive; / = no result given; [ ] = another dose, or the depositor's remark. Compounds with a hit are over-represented: about 11% of the library has one in this group of screens. Unless noted, calls come from the whole dose curve; as a rule, active = well fitted inhibition curve with a large enough effect; inconclusive = small, poorly fitted or top-dose-only effect, or another doubt; inactive = no such curve, though single readings can be large or run the other way. Potency is the fitted concentration of half-maximal effect.

SMILES	Vaccinia mCherry	Pf growth 48h	HCV inh	NS1 function inh	Pf growth 96h	VACV Venus inh
O=C(CSc1nc(-c2ccccc2)nn1C(=O)c1ccccc1)Nc1cccc([N+](=O)[O-])c1	/	5%	25µM*	3%	22%	/
COc1cc2c(cc1OC)C(c1cc3cccc(C)c3[nH]c1=O)N(C(=O)c1ccco1)CC2 (configuration not stated)	/	12µM*	/	20%	-6%	/
CCCCNC(=O)c1cc(-c2ccccc2)sc1N	-20%	/	/	/	/	-21%
Clc1ccc(C2=NN(c3ccccc3)C(c3ccco3)C2)cc1 (configuration not stated)	-6%	-24%	-6%	-6%	?	-7%
O=C(NCC1CCCO1)c1ccc(Oc2ccc([N+](=O)[O-])cc2)cc1 (configuration not stated)	/	4%	-2%	-8%	1.5µM*	/
CC1CC1C(=O)OCC(=O)Nc1ccccc1Oc1ccccc1 (configuration not stated)	/	20%	1%	/	1%	/
CCSc1nc2cc(OC)c(OC)cc2c(=O)n1CC	?	-3%	5µM*	-38%	16%	-23%
CCOc1ccc(CNCCc2ccc(S(N)(=O)=O)cc2)cc1	-1%	-13%	-28%	1%	92%	-10%
CCOc1cc(C(=O)NC(CC(=O)O)c2ccc(OC3CCCC3)cc2)cc(OCC)c1OCC (configuration not stated)	/	8%	14%	1%	24%	/
COc1cccc(N2CCN(C(=O)CN(c3cc(C)cc(C)c3)S(=O)(=O)c3c(C)noc3C)CC2)c1	/	?	?	-3%	10µM*	/
C/C(=N\Nc1nc2ccccc2s1)c1ccc(Br)s1	-19%	?	11µM*	14%	?	-10%
Cc1ccc(C)c(OCc2cc(C(=O)NC3CCN(Cc4ccccc4)CC3)no2)c1	/	?	6.3µM*	-11%	?	/
CCOc1cc(C(=O)NC(C)C2CCCO2)cc(OCC)c1OCC (configuration not stated)	i	41%[1.15 µM]	6%	0%	12µM*	-9%
Fc1ccc2[nH]c3c(N4CCc5ccccc5C4)ncnc3c2c1	-19%[7.34 µM]	2.9µM*	5µM*	-4%	1.9µM*	-11%[7.34 µM]
O=C1CSC(c2ccccc2F)N1c1ccccc1 (configuration not stated)	/	-16%	?	3%	8.3µM*	/
CCOC(=O)c1c(NC(=O)CC)sc2c1CCN(Cc1ccccc1)C2	?	?	11µM*	-18%	14%	0%
Cc1cc(Cl)ccc1OCC(=O)NCc1ccncc1	?	10%	9%	-19%	15%	-10%
Cc1c(NC(=O)c2ccc(S(=O)(=O)N3CCOCC3)cc2)c(=O)n(-c2ccccc2)n1C	-22%	-3%	-8%	-1%	-12%	-7%
NC(=O)c1cc([N+](=O)[O-])ccc1N1CCCCC1	i	-6%	5%	-7%	-10%	-12%
Cc1sc(NC(=O)c2ccco2)c(C(c2cccnc2)N2CCN(c3ccc(F)cc3)CC2)c1C (configuration not stated)	0%	2.1µM*	11µM*	-68%	?	-22%
Cc1ccccc1C(=O)Nc1nc2c(C)csc2c(=O)s1	/	25%	-27%	-3%	0%	/
COC(=O)c1[nH]c2ccccc2c1Sc1ccccc1	/	-11%	-2%	7%	-14%	/
O=C1NC(=S)SC1=Cc1cc(Br)ccc1O	67%	/	3%	/	/	i
COc1cc(/C=N/NC(=O)Cc2ccc(Br)cc2)cc(OC)c1O	-11%	0%	?	2%	12µM*	3%
COc1cc(OC)c(OC)cc1CNC(=O)c1cccc(S(=O)(=O)N2CCc3ccccc3C2)c1	-14%	?	1.8µM*	/	?	-29%
